Bioassay records as filed in PubChem BioAssay.
AmpC detergent – blocks E. coli AmpC beta-lactamase in detergent assay; P00811; AmpC hydrolysis of nitrocefin, absorbance 480 nm, 0.01% Triton; Potency, µM (doses to about 114 µM), inactives show at the top dose activity change, negative = inhibition, usual class: inhibitors; hit rate 0.041% among 370,000; AID 485294;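 note: 0% = no-compound wells and -100% = no-enzyme wells; nearly all actives have a fitted effect of over 25% in size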
Target sequence (P00811 whole entry, looked up): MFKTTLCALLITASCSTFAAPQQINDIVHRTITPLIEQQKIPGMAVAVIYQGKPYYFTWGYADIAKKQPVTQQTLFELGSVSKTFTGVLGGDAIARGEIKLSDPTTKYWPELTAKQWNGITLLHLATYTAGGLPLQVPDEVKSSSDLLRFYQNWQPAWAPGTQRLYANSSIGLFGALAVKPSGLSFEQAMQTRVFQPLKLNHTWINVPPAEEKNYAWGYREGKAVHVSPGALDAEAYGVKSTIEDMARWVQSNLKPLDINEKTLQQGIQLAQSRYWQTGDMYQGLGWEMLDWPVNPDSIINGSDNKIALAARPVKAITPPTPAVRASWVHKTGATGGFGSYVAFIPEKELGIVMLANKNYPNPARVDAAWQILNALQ
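20 mM phosphate pH 7.0 + 0.01% (detergent screen) or 0.0001% Triton X-100; 5.3 nM AmpC reagent; cpd preinc 15 min RT; nitrocefin (800 uM stock) to start; A480 q20 s × 4 min; Activity was normalised to no-enzyme and no-compound control wells.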
AmpC no deterg – blocks E. coli AmpC beta-lactamase in detergent-free assay; P00811; AmpC nitrocefin hydrolysis, absorbance 480 nm, 0.0001% Triton; Potency, µM (doses to about 57.1 µM), for inactives: top-dose activity change, negative = inhibition, most hits filed as inhibitors; hit rate 0.52% among 330,000;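 note: plate controls were no compound for no effect and no enzyme for full effect; nearly all actives have a fitted effect of over 20% in size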
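20 mM phosphate pH 7.0 + 0.01% (detergent screen) or 0.0001% Triton X-100; 5.3 nM AmpC reagent; cpd preinc 15 min RT; nitrocefin (800 uM stock) to start; A480 q20 s × 4 min; Activity was normalised to no-enzyme and no-compound control wells.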
AMA1 RON2 block – AMA1-RON2 (P. falciparum) interaction inhibition; AlphaScreen AMA1-biotinylated RON2 peptide binding; Potency, µM (titrated, usually from 58.2 µM), without a hit: at the highest dose activity change, negative = inhibition, most hits filed as inhibitors; hit rate 0.2% among 360,000; AID 720542;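 note: 0% = vehicle wells and -100% = peptide control; nearly all actives have a fitted effect of over 45% in size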
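AMA1 (3D7) with his tag at 25 nM final met compounds first, then biotinylated RON2 peptide at 25 nM; detection used donor plus acceptor beads, 10 µg/mL apiece, read by AlphaScreen after 30 min at room temperature.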
Giardia FBPA inh-1 – inhibitors of Giardia lamblia fructose-1,6-bisphosphate aldolase | purified Giardia FBPA | hit rate 0.71% among 290,000 | Potency, µM (doses to about 59.6 µM), inactives show at the highest dose activity, negative = inhibition, most hits filed as inhibitors; note: nearly all actives have a fitted effect of over 55% in size
Target sequence (A8B2U2 whole entry, looked up): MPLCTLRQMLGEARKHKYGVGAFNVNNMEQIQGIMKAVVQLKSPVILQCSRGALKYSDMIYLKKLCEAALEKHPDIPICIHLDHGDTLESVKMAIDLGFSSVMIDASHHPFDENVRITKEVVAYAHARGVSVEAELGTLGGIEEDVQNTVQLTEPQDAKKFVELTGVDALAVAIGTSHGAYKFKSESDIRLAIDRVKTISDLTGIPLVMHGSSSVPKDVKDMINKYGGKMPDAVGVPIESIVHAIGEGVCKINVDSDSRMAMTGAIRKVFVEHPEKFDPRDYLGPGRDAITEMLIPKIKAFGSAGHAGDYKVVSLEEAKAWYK
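40 nM FBPA preincubated 10 min at RT with compound (up to 57.5 uM final), then substrate plus GAPDH/TPI/NAD/arsenate coupling and diaphorase/resazurin added. Fluorescence read after 20 min at RT, 525/598 nm.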
LmPK inhibitor – inhibitors of Leishmania mexicana pyruvate kinase | purified LmPK, Kinase-Glo ATP luminescence, 1 h | Q27686 | AID 1721 | hit rate 0.37% among 290,000 | Potency, µM (highest dose often 57.5 µM), for inactives: top-dose activity change, negative = inhibition, usual class: inhibitors
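Pyruvate kinase activity monitored as ATP production (luciferase luminescence). Conditions: 0.1 nM enzyme, 0.5 mM PEP, 0.1 mM ADP, 1 h, RT; normalized against uninhibited and no-enzyme wells.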
Giardia growth – Giardia lamblia growth inhibition | shares compounds with Giardia FBPA inh-1 | Giardia lamblia trophozoite growth inhibition | Potency, µM (series often up to 57.5 µM), for the others: at the highest dose activity change, negative = inhibition, most hits filed as inhibitors | hit rate 5% among 1,500 | AID 2785;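 note: trophozoites exposed to compound for 48 h at 37 °C; nearly all actives have a fitted effect of over 70% in size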
Mammal cell tox – mammalian cytotoxicity of Giardia aldolase inhibitor hits; shares compounds with Giardia FBPA inh-1; mammalian cell viability counter-screen, qHTS; Potency, µM (titrated, usually from 57.5 µM), for inactives: at the top dose viability change, negative = toxicity, hits mostly inhibitors; hit rate 4% among 1,500; AID 2786;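 note: Chinese hamster ovary cells used as mammalian cytotoxicity surrogate; viability measured as cellular ATP by luminescence; compound exposure lasted 48 h before reading; nearly all actives have a fitted effect of over 60% in size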
Giardia FBPA inh-2 – confirmation of Giardia fructose-bisphosphate aldolase inhibitors; shares compounds with Giardia FBPA inh-1; purified Giardia aldolase enzyme activity, qHTS; Potency, µM (series often up to 57.5 µM), without a hit: at the highest dose activity change, negative = inhibition, most hits filed as inhibitors; hit rate 5% among 1,500; note: nearly all actives have a fitted effect of over 45% in size
Rabbit aldolase – rabbit FBP aldolase inhibition by Giardia aldolase hits; Rabbit muscle FBPA enzyme inhibition, selectivity counter-screen; Potency, µM (top dose mostly 57.5 µM), for the others: at the top dose activity, negative = inhibition, usual class: inhibitors; hit rate 4% among 1,500; shares compounds with Giardia FBPA inh-1; note: nearly all actives have a fitted effect of over 60% in size
GAPDH counter – GAPDH inhibition flagged for Giardia aldolase hits; shares compounds with Giardia FBPA inh-1; GAPDH coupling enzyme counterscreen, biochemical, qHTS; Potency, µM (titrated, usually from 57.5 µM), inactives show top-dose activity change, negative = inhibition, usual class: inhibitors; hit rate 6% among 1,500; AID 2795; note: nearly all actives have a fitted effect of over 55% in size
* = called active by the depositor; [ ] = remark or other dose. In the library only some 1.3% were active in any assay of this set; here they are far more common. Calls come from the whole dose curve; as a rule, active = well fitted curve in the direction sought with a large enough effect; inconclusive = small, poorly fitted or top-dose-only effect, or another doubt; inactive = no such curve, though single readings can be large; an effect the other way counts as inactive or inconclusive. Unless noted, % is set by controls: 0 for no effect and ±100 for the full control effect; potency is the fitted concentration of half-maximal effect.

What do the screens show for `Cc1ccc(/C=N/n2c(-c3ccccn3)n[nH]c2=S)o1`?
AmpC detergent: 7%; AmpC no deterg: -11%; AMA1 RON2 block: inconclusive; Giardia FBPA inh-1: 11µM*; LmPK inhibitor: 9%; Giardia growth: -6%; Mammal cell tox: 6%; Giardia FBPA inh-2: -6%; Rabbit aldolase: 1%; GAPDH counter: 2%

Results for CCN(CC)c1ccc(S(=O)(=O)N2CCOCC2)cc1NC(=O)CN1CCN(Cc2ccccc2)CC1 ?
AmpC detergent: 4%; AmpC no deterg: 210%; AMA1 RON2 block: -24%; Giardia FBPA inh-1: 20µM*; LmPK inhibitor: -1%; Giardia growth: -22%; Mammal cell tox: -8%; Giardia FBPA inh-2: -3%; Rabbit aldolase: -5%; GAPDH counter: 5%

How did O=C(CSc1ccccc1)Nc1nnc(C2CC2)s1 do in these assays?
AmpC detergent: 2%; AmpC no deterg: -14%; AMA1 RON2 block: -4%; Giardia FBPA inh-1: 14µM*; LmPK inhibitor: -7%; Giardia growth: inconclusive; Mammal cell tox: 9%; Giardia FBPA inh-2: 1%; Rabbit aldolase: 9%; GAPDH counter: 7%

How did COCCN1C(=O)CN(S(C)(=O)=O)CC1(C)C(=O)NCc1ccccc1 (configuration not stated) do in these assays?
AMA1 RON2 block: -2%

How did CCc1nnc(N/N=C/c2c(C)[nH]c3ccccc23)n1N do in these assays?
AmpC detergent: 1%; AmpC no deterg: -27%; AMA1 RON2 block: 11%; Giardia FBPA inh-1: 18µM*; LmPK inhibitor: -2%; Giardia growth: 17%; Mammal cell tox: 0%; Giardia FBPA inh-2: inconclusive; Rabbit aldolase: inconclusive; GAPDH counter: -24%

Results for Cc1ccc(CN2CCN(/N=C/c3ccc(C(F)(F)F)cc3)CC2)cc1 ?
AmpC detergent: inconclusive; AmpC no deterg: -22%; AMA1 RON2 block: -23%; Giardia FBPA inh-1: -5%; LmPK inhibitor: -8%

How did Cc1ccc(O)c(N=Cc2cccs2)c1 do in these assays?
AmpC detergent: inconclusive; AmpC no deterg: -14%; AMA1 RON2 block: -9%; Giardia FBPA inh-1: 20µM*; LmPK inhibitor: 1%; Giardia growth: 3%; Mammal cell tox: 13%; Giardia FBPA inh-2: 35µM*; Rabbit aldolase: 40µM*; GAPDH counter: 50µM*

What do the screens show for `CC(=O)N1CCN(C(=O)CSc2nc3c(cnn3-c3ccccc3)c(=O)[nH]2)CC1`?
AmpC detergent: 1%; AmpC no deterg: 2%; AMA1 RON2 block: 0%; Giardia FBPA inh-1: 40µM*; LmPK inhibitor: 2%; Giardia growth: inconclusive; Mammal cell tox: -6%; Giardia FBPA inh-2: 1%; Rabbit aldolase: 9%; GAPDH counter: 6%

Results for CCC(NC(=O)NNC(N)=S)(C(F)(F)F)C(F)(F)F ?
AmpC detergent: 2%; AmpC no deterg: -13%; AMA1 RON2 block: 45%; Giardia FBPA inh-1: 20µM*; LmPK inhibitor: -2%; Giardia growth: 17%; Mammal cell tox: 9%; Giardia FBPA inh-2: 6%; Rabbit aldolase: 3%; GAPDH counter: 7%

What do the screens show for `Cc1nnc(N2CCCC(C(=O)NCCc3ccccc3)C2)c2nn(-c3ccccc3)c(C)c12` (configuration not stated)?
AmpC detergent: 23%

How did Cc1ccc(C)c(N(C)C(=O)C2CCN(c3ncnc4c3nc3n4CCCCC3)CC2)c1 do in these assays?
AmpC detergent: 16%

What do the screens show for `O=C(CN1CCCC1)Nc1ccccc1Cl`?
AmpC detergent: -2%; AmpC no deterg: -3%; AMA1 RON2 block: 0%; Giardia FBPA inh-1: 5%; LmPK inhibitor: 3%

What do the screens show for `CCOC(=O)C1=C(C)N=C2c3ccccc3C(=O)C2C1c1ccc(Cl)cc1` (configuration not stated)?
AmpC detergent: inconclusive; AmpC no deterg: -44%; AMA1 RON2 block: -17%; Giardia FBPA inh-1: -5%; LmPK inhibitor: -1%

Results for COc1cccc2c(=O)c3c([nH]c12)OC(C)(C)C3 ?
AMA1 RON2 block: 15%

Results for Cc1ccccc1/C=N/n1c(-c2ccccn2)n[nH]c1=S ?
AmpC detergent: -10%; AmpC no deterg: -5%; AMA1 RON2 block: 5%; Giardia FBPA inh-1: 4µM*; LmPK inhibitor: 11%; Giardia growth: 4%[38.3 µM]; Mammal cell tox: -8%; Giardia FBPA inh-2: -15%; Rabbit aldolase: -17%; GAPDH counter: -17%

How did c1cc2c(cc1-c1csc(NNC3=NCCCCC3)n1)OCCO2 do in these assays?
AmpC detergent: 3%; AmpC no deterg: 118%; AMA1 RON2 block: -26%; Giardia FBPA inh-1: 14µM*; LmPK inhibitor: -25%; Giardia growth: -9%[10.4 µM]; Mammal cell tox: -23%; Giardia FBPA inh-2: 4%; Rabbit aldolase: 4%; GAPDH counter: 23%

Results for CCOc1ccc(NC(=O)CC2C(=O)OCCN2CC)cc1 (configuration not stated) ?
AmpC detergent: -2%

Results for C=CCSc1n[nH]c(-c2cccs2)n1 ?
AmpC detergent: inconclusive; AmpC no deterg: -16%; AMA1 RON2 block: 5%; Giardia FBPA inh-1: 13µM*; LmPK inhibitor: 1%; Giardia growth: -22%; Mammal cell tox: 6%; Giardia FBPA inh-2: 3%; Rabbit aldolase: -1%; GAPDH counter: 3%

How did O=C1NC(C(=O)O)=CC(c2ccc([N+](=O)[O-])cc2)N1 (configuration not stated) do in these assays?
AmpC detergent: -1%; AmpC no deterg: -13%; AMA1 RON2 block: 84%; Giardia FBPA inh-1: 18µM*; LmPK inhibitor: 1%; Giardia growth: 25%; Mammal cell tox: 20%; Giardia FBPA inh-2: -10%; Rabbit aldolase: -12%; GAPDH counter: 1%

How did Nc1ccc(C(=O)O)c(O)c1 (tested in a mixture with another compound) do in these assays?
Giardia FBPA inh-1: -15%
